Screening data (PubChem BioAssay)
IL-1B inflam inh: inhibitors of inflammasome signaling (IL-1 beta secretion); activity change, % at 57.5 µM; THP-1 LPS/ATP IL-1B secretion, AlphaLISA, 16 h; hits give low values; AID 743279; 360,000 tested, 4.7% active; in the data active = activity change below about -50%; inconclusive = mostly about -30% to -49%
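Secreted IL-1B measured by AlphaLISA bead assay after 16 h compound exposure of THP-1 cells; compounds (final up to 57.5 uM) added 1 h before LPS (250 ng/mL) and ATP (1.25 mM) stimulation; lower signal means less secretion.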
DT40 TDP1 CPT: growth inhibition of DT40 Tdp1-/-;hTDP1 cells with camptothecin (screen for TDP1 inhibitors); chicken DT40 Tdp1-/-;hTDP1 cells + 20 nM CPT, ATP luminescence, 48 h; AID 686979; Potency, µM (doses to about 46.2 µM), for inactives: top-dose activity change, negative = growth inhibition, hits mostly inhibitors; 420,000 tested, 12% active; note: potency is the fitted concentration of half-maximal effect; nearly all actives have a fitted effect of over 55% in size
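Cell growth measured by CellTiter-Glo luminescence after a minimum 48 h, 37 C compound exposure with 20 nM CPT in Tdp1-knockout DT40 cells stably expressing hTDP1, seeded 400/well; qHTS titration format.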
CtBP-E1A inh: inhibitors of CtBP/E1A interaction. AlphaScreen GST-E1A/His-CtBP binding, 1536-well; hits give low values. activity change, % (test concentration not listed). 340,000 tested, 0.49% active; in the data active = activity change below about -65%; inconclusive = mostly about -30% to -63%
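AlphaScreen with 125 nM GST-E1A and 125 nM His-CtBP (5X stocks) in Tris pH 8.0, 300 mM NaCl, BSA, Tween 20, TCEP. Compounds preincubated 2 h at 37 deg C, then glutathione donor/nickel acceptor beads added for 1 h at 37 deg C in dark.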
TDP1 inh: blocks human tyrosyl-DNA phosphodiesterase 1; Q9NUW8; recombinant TDP1, AlphaScreen DNA substrate cleavage; Potency, µM (titrated, usually from 130 µM), inactives show top-dose activity change, negative = inhibition, most hits filed as inhibitors; 350,000 tested, 0.28% active; note: potency is the fitted concentration of half-maximal effect; nearly all actives have a fitted effect of over 40% in size
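Recombinant E. coli-expressed Tdp1 (1 nM) preincubated with compound 15 min at RT, then 5'-biotin/3'-phosphotyrosine-FITC DNA substrate (15 nM) added for 5 min. AlphaScreen beads (10 ug/ml) added, 10 min RT; tyrosine-FITC cleavage read as signal loss.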
Six1-Eya2 blk: Six1/Eya2 interaction inhibition; Q15475+O00167; AlphaScreen GST-Six1/His-Eya2 binding, biochemical; hits give low values; activity change, % (test concentration not listed); 360,000 tested, 0.56% active; AID 651725; in the data active = activity change below about -65%; inconclusive = mostly about -30% to -63%
Target sequence (O00167 whole entry, looked up): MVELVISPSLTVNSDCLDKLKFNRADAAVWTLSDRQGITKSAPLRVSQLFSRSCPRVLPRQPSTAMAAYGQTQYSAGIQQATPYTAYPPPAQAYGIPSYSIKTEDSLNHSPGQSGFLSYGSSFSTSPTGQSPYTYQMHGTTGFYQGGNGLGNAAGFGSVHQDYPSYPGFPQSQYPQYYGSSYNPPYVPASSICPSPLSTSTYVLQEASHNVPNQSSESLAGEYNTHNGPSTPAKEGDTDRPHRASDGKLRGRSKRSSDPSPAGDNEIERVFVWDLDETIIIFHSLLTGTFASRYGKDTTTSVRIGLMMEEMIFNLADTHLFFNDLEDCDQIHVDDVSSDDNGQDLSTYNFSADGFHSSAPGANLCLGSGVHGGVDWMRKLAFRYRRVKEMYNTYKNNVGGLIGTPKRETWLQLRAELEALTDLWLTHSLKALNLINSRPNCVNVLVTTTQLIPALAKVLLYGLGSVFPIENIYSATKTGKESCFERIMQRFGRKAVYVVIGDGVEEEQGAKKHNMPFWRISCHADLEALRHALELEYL
Target sequence (Q15475 whole entry, looked up): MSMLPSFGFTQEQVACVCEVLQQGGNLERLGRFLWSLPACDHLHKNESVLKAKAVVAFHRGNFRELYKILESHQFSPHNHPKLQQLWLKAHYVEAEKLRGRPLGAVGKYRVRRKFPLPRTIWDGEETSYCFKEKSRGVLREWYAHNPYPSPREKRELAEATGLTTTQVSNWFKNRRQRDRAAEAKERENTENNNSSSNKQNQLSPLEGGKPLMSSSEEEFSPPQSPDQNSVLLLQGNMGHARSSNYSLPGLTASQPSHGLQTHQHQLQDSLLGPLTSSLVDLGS
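Compounds are tested against tagged Six1 and Eya2 proteins bridged by glutathione donor and nickel acceptor beads; after a one-hour incubation at 37 °C without light, AlphaScreen emission is recorded.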
TDP1 cell noCPT: qHTS for Inhibitors of human tyrosyl-DNA phosphodiesterase 1 (TDP1): qHTS in cells in absence of CPT | 420,000 tested, 15% active | DT40 Tdp1-/- hTDP1 cells, no CPT, ATP luminescence, 48 h | AID 686978, 2013 | Potency, µM (titrated, usually from 46.2 µM), inactives show at the top dose activity change, negative = growth inhibition, hits mostly inhibitors; note: potency is the fitted concentration of half-maximal effect; nearly all actives have a fitted effect of over 55% in size
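Compound effects on proliferation are scored in DT40 Tdp1-/-;hTDP1 cells in the absence of CPT. ATP levels (CellTiter-Glo luminescence) are recorded after a ≥48 hr, 37 °C incubation.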
* = called active by the depositor; i = inactive; ? = inconclusive; nt = no result shown; ! = not confirmed by another sample; [ ] = another dose, or the depositor's remark. Most compounds without a hit are left out; they make up all but 18% or so of the library. Unless noted, calls come from the whole dose curve; as a rule, active = well fitted curve in the direction sought with a large enough effect; inconclusive = small, poorly fitted or top-dose-only effect, or another doubt; inactive = no such curve, though single readings can be large; an effect the other way counts as inactive or inconclusive. % is set by controls: 0 for no effect and ±100 for the full control effect.

SMILES | IL-1B inflam inh | DT40 TDP1 CPT | CtBP-E1A inh | TDP1 inh | Six1-Eya2 blk | TDP1 cell noCPT
Cc1cccc(-n2ncc3c(NCCCO)ncnc32)c1 | 0 | -1% | 7 | -1% | 0 | -8%
O=C(c1ccc(Br)cc1)N(c1ccccn1)C1CCCCC1 | -2 | ? | -1 | nt | 8 | 15µM*
CCN(c1ccccc1)S(=O)(=O)c1ccc(F)c(C(=O)O)c1 | 14 | -9% | 2 | 2% | 3 | -11%
Cc1ccccc1Cn1c2ccccc2c2cnn(CC(=O)NCCCN3CCN(C)CC3)c(=O)c21 | ? | ? | -15 | 0% | -1 | ?
CCN(CC)CCNc1ncnc2c1sc1nc(N3CCOCC3)c3c(c12)CCCC3 | ? | ? | 2 | nt | -3 | ?
COC(=O)CNC(=O)Cn1ccc2ccccc2c1=O | -8 | -7% | 1 | 3% | 5 | -3%
COCc1c(C(=O)N2CCN(Cc3ccc(C#N)cc3)CC2)oc2ccccc12 | -11 | -30% | -1 | 6% | 2 | 21µM*
Cc1cccc(C)c1-n1nnnc1C(c1ccnc2ccccc12)N1CCN(C/C=C/c2ccccc2)CC1 (configuration not stated) | -17 | 9.2µM* | -27 | nt | ? | 8.2µM*
Cc1noc(C)c1S(=O)(=O)N(C)C[C@H]1OCc2cn(nn2)CCCC(=O)N([C@H](C)CO)C[C@@H]1C | 19 | 0% | 5 | nt | 1 | 4%
CCc1nc2ccc(C(=O)N3CCN(c4ccccc4)CC3)cn2c1N(C)CCCc1ccccc1 | -4 | 13µM* | -17 | nt | -14 | 16µM*
O=C(Cc1ccc(Cl)cc1)N/N=C/c1ccc(O)c(O)c1 | 14 | ? | 3 | nt | -13 | 13µM*
Cc1ccc(C)c(S(=O)(=O)c2nnn3c2nc(NCc2ccc4c(c2)OCO4)c2sccc23)c1 | nt | 18µM* | nt | 5% | nt | ?
Fc1ccc(NC(=S)Nc2ccc(F)c(Cl)c2)cc1Cl | -77* | 23µM* | 8 | 4% | -2 | 13µM*
Cc1ccc(OCc2cc(C(=O)N3CCN(C4CCCC4)CC3)no2)cc1C | i | -25% | -2 | 10% | -9 | -24%
CN(CCOc1ccc(Cl)cc1)C(=O)c1cc([N+](=O)[O-])ccc1N1CCOCC1 | -5 | 21µM* | 4 | -9% | -14 | 12µM*
c1ccc2nc(-c3nc4ccccc4[nH]3)ccc2c1 | 15 | ? | -2 | 6% | 0 | 5.2µM*
CCOC(=O)CN1C(=O)C(O)(CC(=O)c2ccco2)c2ccccc21 (configuration not stated) | 10 | ? | 3 | -4% | 5 | ?
O=C1CCCC(=O)C1Sc1ccc(Cl)cc1 | 1 | -10% | -1 | 2% | 2 | -20%
COc1ccc(/C=C2\SC(=S)N(CCC(=O)N3CCOCC3)C2=O)cc1 | -66* | ? | 0 | 1% | -13 | ?
CCc1ccccc1N1CC(c2nc3ccccc3n2CCOc2ccc(Cl)c(C)c2)CC1=O (configuration not stated) | nt | 10µM* | nt | 0% | nt | 21µM*
Cc1cccc(C)c1-n1nnnc1C(c1ccnc2ccccc12)N1CCOCC1 (configuration not stated) | 3 | -5% | 7 | nt | 1 | -25%
CCc1ccc(-c2csc3[n+]2CCN3C(C)=O)cc1 | -9 | ? | 7 | 7% | -1 | 26µM*
CCOc1cccc2c1Oc1nc(-c3ccccc3)nc(SCC(=O)Nc3ccc(F)cc3)c1C2 | nt | ? | nt | 6% | nt | ?
O=C(CSc1ccc([N+](=O)[O-])cc1)Nc1cccc(S(=O)(=O)Nc2ccccc2F)c1 | 18 | 9.2µM* | -6 | 5% | -10 | ?
Nc1nc2n(n1)C(c1ccc(Cl)cc1)CC(c1ccc(F)cc1)N2 (configuration not stated) | ? | ? | 1 | 5% | -2 | ?
SMILES | IL-1B inflam inh | DT40 TDP1 CPT | CtBP-E1A inh | TDP1 inh | Six1-Eya2 blk | TDP1 cell noCPT
Cc1ccc(Nc2cc(C)nn2-c2nc(C)cc(=O)[nH]2)cc1 | -110* | 0.79µM* | -81* | 9% | -82* | 0.56µM*
N#C/C(=C(/O)COC(=O)c1ccccc1O)c1nc2ccccc2s1 | 14 | -26% | nt | 3% | 0 | 16µM*
Nc1nonc1-n1nnc(C(=O)N/N=C/c2cccs2)c1-c1ccc2c(c1)OCO2 | -11 | ? | 23 | 5% | -2 | -28%
CCc1ccccc1N1CCN(S(=O)(=O)c2cc(OC)ccc2OC)CC1 | -7 | -7% | 0 | -3% | -1 | -28%
COc1ccc(CN2CCC(N(CCc3ccccc3)Cc3ccccc3)CC2)c(OC)c1 | -94* | 23µM* | 7 | -3% | -21 | 23µM*
CCc1cccc(NC(=O)C2CCCN(S(=O)(=O)c3cccs3)C2)c1 (configuration not stated) | -16 | 16µM* | 7 | 9% | 39 | 13µM*
CN1CCc2c(sc3nc(SCC(=O)N4CCOCC4)nc(N)c23)C1 | -21 | 23µM* | -23 | 6% | -18 | 18µM*
COc1ccc(C(=O)N2CCN(C3CCCCC3)CC2)cc1OC | 13 | -5% | -6 | nt | 2 | ?
COc1ccc(Cl)cc1NC(=O)c1cc2ccc3ccc(C)[nH]c3c2n1 | nt | ? | nt | 8% | nt | 23µM*
NC(=O)c1cccc(Nc2nc(C(N)Cc3ccc(C(F)(F)F)cc3)cs2)n1 (configuration not stated) | -28 | 6.5µM* | -6 | nt | -7 | 10µM*
NC(=O)C1CCN(c2nc(-c3ccccc3)nc3c2oc2ccccc23)CC1 | -71* | ? | 41 | -2% | 19 | ?
O=C(CCC(=O)NCc1ccccc1)NCc1ccccc1 | 23 | 1% | nt | nt | 0 | -4%
Cc1ccn2c(Nc3ccccc3C)c(-c3cccnc3)nc2c1 | -14 | 16µM* | -10 | 3% | -8 | ?
Cn1c(=O)n(C)c2cc(NS(=O)(=O)c3ccc(F)cc3)c(NCc3ccccc3)cc21 | nt | 9.2µM* | nt | 2% | nt | 15µM*
Cc1ccc(S(=O)(=O)c2nnn3c2nc(NCc2ccc4c(c2)OCO4)c2sccc23)cc1 | nt | ? | nt | 8% | nt | 13µM*
CCn1cc(C(=O)N[C@H](C)c2ccccc2)c(=O)c2cc(F)c(N3CCN(C)CC3)cc21 | -74* | ? | -3 | 4% | -13 | ?
CC12CCC(C(=NO)C1=NO)C2(C)C (configuration not stated) | 1 | 2% | 2 | nt | -1 | -13%
Cc1ccc(Sc2ccc(CO)cc2[N+](=O)[O-])cc1 | 0 | 13% | -3 | 6% | -4 | ?
CCOc1ccc(S(=O)(=O)NCCC(=O)N2CCN(c3ncccn3)CC2)cc1 | 0 | -1% | -6 | -8% | 2 | ?
